Key:
Assay in all cases: PBM; 200 nM protein, PBS
Details in all cases: dsDNA, one strand shown
VENTX = molecular target: T1, VENTX (Homo sapiens, UniProt O95231 78-163, R121Q)
T1 sequence: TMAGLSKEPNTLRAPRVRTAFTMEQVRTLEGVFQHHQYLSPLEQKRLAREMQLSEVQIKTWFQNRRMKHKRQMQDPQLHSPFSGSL

HOXA4 [1] = molecular target: HOXA4 (Homo sapiens, UniProt Q00056 201-287, W262R)
HOXA7 [2] = molecular target: HOXA7 (Homo sapiens, UniProt P31268 116-202)
ALX4 [3] = molecular target: ALX4 (Homo sapiens, UniProt Q9H161 200-286)
Chain of ALX4 (Homo sapiens, UniProt Q9H161 200-286) (Q9H161 200-286): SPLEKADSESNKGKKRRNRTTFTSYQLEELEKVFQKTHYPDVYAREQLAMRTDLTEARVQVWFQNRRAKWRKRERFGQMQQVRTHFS

PRRX1 [4] = molecular target: PRRX1 (Homo sapiens, UniProt P54821 80-166, F113S)
Chain of PRRX1 (Homo sapiens, UniProt P54821 80-166, F113S) (P54821 80-166 F113S): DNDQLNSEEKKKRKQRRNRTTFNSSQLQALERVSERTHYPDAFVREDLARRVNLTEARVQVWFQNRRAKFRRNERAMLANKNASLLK

HOXB6 [5] = molecular target: HOXB6 (Homo sapiens, UniProt P17509 132-218, K202E)
Chain of HOXB6 (Homo sapiens, UniProt P17509 132-218, K202E) (P17509 132-218 K202E): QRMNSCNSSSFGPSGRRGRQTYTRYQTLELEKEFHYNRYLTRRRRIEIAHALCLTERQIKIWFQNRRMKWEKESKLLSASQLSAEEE

ALX4 [6] = molecular target: ALX4 (Homo sapiens, UniProt Q9H161 200-286, Q225E)
Chain of ALX4 (Homo sapiens, UniProt Q9H161 200-286, Q225E) (Q9H161 200-286 Q225E): as the sequence (Q9H161 200-286) above, with Q26E counted along it

HOXA2 = HOXA2 (Homo sapiens, UniProt O43364 129-215, R185T)
Chain of HOXA2 (O43364 129-215 R185T): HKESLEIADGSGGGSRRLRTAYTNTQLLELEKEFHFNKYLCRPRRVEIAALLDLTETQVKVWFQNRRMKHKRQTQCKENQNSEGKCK

HOXA4 [7] = molecular target: HOXA4 (Homo sapiens, UniProt Q00056 201-287, R217L)
Chain of HOXA4 (Homo sapiens, UniProt Q00056 201-287, R217L) (Q00056 201-287 R217L): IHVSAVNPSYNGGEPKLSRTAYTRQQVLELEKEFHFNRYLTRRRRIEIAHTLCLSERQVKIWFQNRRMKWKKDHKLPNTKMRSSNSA

MSX2 [8] = molecular target: MSX2 (Homo sapiens, UniProt P35548 130-214, R199I)
Chain of MSX2 (Homo sapiens, UniProt P35548 130-214, R199I) (P35548 130-214 R199I): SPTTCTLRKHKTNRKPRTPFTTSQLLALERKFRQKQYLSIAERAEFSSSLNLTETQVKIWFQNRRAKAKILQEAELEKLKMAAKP

HOXA4 [9] = molecular target: HOXA4 (Homo sapiens, UniProt Q00056 201-287)
Chain of HOXA4 (Homo sapiens, UniProt Q00056 201-287) (Q00056 201-287): as the sequence (Q00056 201-287 R217L) above, with L17R counted along it

MSX2 [10] = molecular target: MSX2 (Homo sapiens, UniProt P35548 130-214)
Chain of MSX2 (Homo sapiens, UniProt P35548 130-214) (P35548 130-214): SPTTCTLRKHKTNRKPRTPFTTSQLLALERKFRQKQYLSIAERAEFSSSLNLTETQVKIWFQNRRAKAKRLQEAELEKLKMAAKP

VAX1 [11] = molecular target: VAX1 (Homo sapiens, UniProt Q5SQQ9 86-172)
Chain of VAX1 (Homo sapiens, UniProt Q5SQQ9 86-172) (Q5SQQ9 86-172): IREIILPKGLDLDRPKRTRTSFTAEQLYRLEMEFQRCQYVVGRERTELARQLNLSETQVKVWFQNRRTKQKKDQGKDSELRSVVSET

MSX2 [12] = molecular target: MSX2 (Homo sapiens, UniProt P35548 130-214, F161Y)
Chain of MSX2 (Homo sapiens, UniProt P35548 130-214, F161Y) (P35548 130-214 F161Y): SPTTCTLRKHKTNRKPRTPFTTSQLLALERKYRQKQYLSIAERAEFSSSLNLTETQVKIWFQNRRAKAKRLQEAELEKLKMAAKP

VAX1 [13] = molecular target: VAX1 (Homo sapiens, UniProt Q5SQQ9 86-172, T142I)
Chain of VAX1 (Homo sapiens, UniProt Q5SQQ9 86-172, T142I) (Q5SQQ9 86-172 T142I): as the sequence (Q5SQQ9 86-172) above, with T57I counted along it

HOXA7 [14] = molecular target: HOXA7 (Homo sapiens, UniProt P31268 116-202, W177C)
Chain of HOXA7 (Homo sapiens, UniProt P31268 116-202, W177C) (P31268 116-202 W177C): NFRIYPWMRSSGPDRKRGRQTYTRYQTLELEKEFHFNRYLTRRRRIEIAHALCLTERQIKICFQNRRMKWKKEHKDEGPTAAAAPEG

HOXA4 [15] = molecular target: HOXA4 (Homo sapiens, UniProt Q00056 201-287, W262F)
Chain of HOXA4 (Homo sapiens, UniProt Q00056 201-287, W262F) (Q00056 201-287 W262F): as the sequence (Q00056 201-287 R217L) above, with L17R, W62F counted along it

PRRX1 [16] = molecular target: PRRX1 (Homo sapiens, UniProt P54821 80-166)
Chain of PRRX1 (Homo sapiens, UniProt P54821 80-166) (P54821 80-166): as the sequence (P54821 80-166 F113S) above, with S34F counted along it

VAX1 [17] = molecular target: VAX1 (Homo sapiens, UniProt Q5SQQ9 86-172, K157R)
Chain of VAX1 (Homo sapiens, UniProt Q5SQQ9 86-172, K157R) (Q5SQQ9 86-172 K157R): as the sequence (Q5SQQ9 86-172) above, with K72R counted along it

HOXB6 [18] = molecular target: HOXB6 (Homo sapiens, UniProt P17509 132-218)
Chain of HOXB6 (Homo sapiens, UniProt P17509 132-218) (P17509 132-218): as the sequence (P17509 132-218 K202E) above, with E71K counted along it

Chain of HOXA4 (Homo sapiens, UniProt Q00056 201-287, W262R) (Q00056 201-287 W262R): as the sequence (Q00056 201-287 R217L) above, with L17R, W62R counted along it
Chain of HOXA7 (Homo sapiens, UniProt P31268 116-202) (P31268 116-202): as the sequence (P31268 116-202 W177C) above, with C62W counted along it

Sequence	binding signal (VENTX)	binding signal (HOXA4 [1])	binding signal (HOXA7 [2])	binding signal (ALX4 [3])	binding signal (PRRX1 [4])	binding signal (HOXB6 [5])	binding signal (ALX4 [6])	binding signal (HOXA2)	binding signal (HOXA4 [7])	binding signal (MSX2 [8])	binding signal (HOXA4 [9])	binding signal (MSX2 [10])	binding signal (VAX1 [11])	binding signal (MSX2 [12])	binding signal (VAX1 [13])	binding signal (HOXA7 [14])	binding signal (HOXA4 [15])	binding signal (PRRX1 [16])	binding signal (VAX1 [17])	binding signal (HOXB6 [18])
ATAATTAT	11.9 upbm affinity estimate (log intensity, higher = more binding, comparable within an allelic series)	10.9 upbm affinity estimate (log intensity, higher = more binding, comparable within an allelic series)	12 upbm affinity estimate (log intensity, higher = more binding, comparable within an allelic series)	14.2 upbm affinity estimate (log intensity, higher = more binding, comparable within an allelic series)	11.7 upbm affinity estimate (log intensity, higher = more binding, comparable within an allelic series)	10.3 upbm affinity estimate (log intensity, higher = more binding, comparable within an allelic series)	13.7 upbm affinity estimate (log intensity, higher = more binding, comparable within an allelic series)	13.6 upbm affinity estimate (log intensity, higher = more binding, comparable within an allelic series)	12.7 upbm affinity estimate (log intensity, higher = more binding, comparable within an allelic series)	12.9 upbm affinity estimate (log intensity, higher = more binding, comparable within an allelic series)	14.3 upbm affinity estimate (log intensity, higher = more binding, comparable within an allelic series)	14 upbm affinity estimate (log intensity, higher = more binding, comparable within an allelic series)	13.2 upbm affinity estimate (log intensity, higher = more binding, comparable within an allelic series)	13.6 upbm affinity estimate (log intensity, higher = more binding, comparable within an allelic series)	13.3 upbm affinity estimate (log intensity, higher = more binding, comparable within an allelic series)	9.06 upbm affinity estimate (log intensity, higher = more binding, comparable within an allelic series)	12.1 upbm affinity estimate (log intensity, higher = more binding, comparable within an allelic series)	13.6 upbm affinity estimate (log intensity, higher = more binding, comparable within an allelic series)	13.3 upbm affinity estimate (log intensity, higher = more binding, comparable within an allelic series)	12.4 upbm affinity estimate (log intensity, higher = more binding, comparable within an allelic series)
AATTAATA	11.9 upbm affinity estimate (log intensity, higher = more binding, comparable within an allelic series)	10.8 upbm affinity estimate (log intensity, higher = more binding, comparable within an allelic series)	11.7 upbm affinity estimate (log intensity, higher = more binding, comparable within an allelic series)	14 upbm affinity estimate (log intensity, higher = more binding, comparable within an allelic series)	11.4 upbm affinity estimate (log intensity, higher = more binding, comparable within an allelic series)	10.2 upbm affinity estimate (log intensity, higher = more binding, comparable within an allelic series)	13.4 upbm affinity estimate (log intensity, higher = more binding, comparable within an allelic series)	12.6 upbm affinity estimate (log intensity, higher = more binding, comparable within an allelic series)	12.3 upbm affinity estimate (log intensity, higher = more binding, comparable within an allelic series)	12.5 upbm affinity estimate (log intensity, higher = more binding, comparable within an allelic series)	13.8 upbm affinity estimate (log intensity, higher = more binding, comparable within an allelic series)	13.5 upbm affinity estimate (log intensity, higher = more binding, comparable within an allelic series)	12.9 upbm affinity estimate (log intensity, higher = more binding, comparable within an allelic series)	13.2 upbm affinity estimate (log intensity, higher = more binding, comparable within an allelic series)	12.8 upbm affinity estimate (log intensity, higher = more binding, comparable within an allelic series)	8.99 upbm affinity estimate (log intensity, higher = more binding, comparable within an allelic series)	11.8 upbm affinity estimate (log intensity, higher = more binding, comparable within an allelic series)	13.4 upbm affinity estimate (log intensity, higher = more binding, comparable within an allelic series)	12.5 upbm affinity estimate (log intensity, higher = more binding, comparable within an allelic series)	12.1 upbm affinity estimate (log intensity, higher = more binding, comparable within an allelic series)
TAATTATA	11.9 upbm affinity estimate (log intensity, higher = more binding, comparable within an allelic series)	10.8 upbm affinity estimate (log intensity, higher = more binding, comparable within an allelic series)	11.8 upbm affinity estimate (log intensity, higher = more binding, comparable within an allelic series)	14.3 upbm affinity estimate (log intensity, higher = more binding, comparable within an allelic series)	11.8 upbm affinity estimate (log intensity, higher = more binding, comparable within an allelic series)	10.3 upbm affinity estimate (log intensity, higher = more binding, comparable within an allelic series)	13.9 upbm affinity estimate (log intensity, higher = more binding, comparable within an allelic series)	13.6 upbm affinity estimate (log intensity, higher = more binding, comparable within an allelic series)	12.7 upbm affinity estimate (log intensity, higher = more binding, comparable within an allelic series)	13 upbm affinity estimate (log intensity, higher = more binding, comparable within an allelic series)	14.2 upbm affinity estimate (log intensity, higher = more binding, comparable within an allelic series)	14 upbm affinity estimate (log intensity, higher = more binding, comparable within an allelic series)	13.3 upbm affinity estimate (log intensity, higher = more binding, comparable within an allelic series)	13.6 upbm affinity estimate (log intensity, higher = more binding, comparable within an allelic series)	13.4 upbm affinity estimate (log intensity, higher = more binding, comparable within an allelic series)	9 upbm affinity estimate (log intensity, higher = more binding, comparable within an allelic series)	12.1 upbm affinity estimate (log intensity, higher = more binding, comparable within an allelic series)	13.6 upbm affinity estimate (log intensity, higher = more binding, comparable within an allelic series)	13.4 upbm affinity estimate (log intensity, higher = more binding, comparable within an allelic series)	12.3 upbm affinity estimate (log intensity, higher = more binding, comparable within an allelic series)

— article PMC11006913
